Laboratory results reported in PubChem BioAssay (NCI).
Compounds without any hit were thinned out: in the full panel of roughly 83,000, 20% have a hit.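 96-well plates, one dose, 48 hours. Percent growth reported; active if below 10.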 Calls of active or inactive are those of the source.

Columns and labels:
Test in all cases: NCI-60 one-dose screen, 48 h (100 = growth as untreated, 0 = no growth, -100 = all killed)
Details in all cases: 10 µM unless noted
NCI-H23 lung = tested on: NCI-H23 lung
NCI-H322M lung = tested on: NCI-H322M lung
HOP-62 NSCLC = tested on: HOP-62 NSCLC
NCI-H460 lung = tested on: NCI-H460 lung
HOP-92 NSCLC = tested on: HOP-92 NSCLC
NCI-H522 lung = tested on: NCI-H522 lung
A549/ATCC NSCLC = tested on: A549/ATCC NSCLC
786-0 renal = tested on: 786-0 renal
COLO 205 colon = tested on: COLO 205 colon
DU-145 prostate = tested on: DU-145 prostate
K-562 leukemia = tested on: K-562 leukemia
MALME-3M melanoma = tested on: MALME-3M melanoma
MDA-MB-231 breast = tested on: MDA-MB-231 breast
RXF 393 renal = tested on: RXF 393 renal
SF-268 CNS = tested on: SF-268 CNS
SF-295 CNS = tested on: SF-295 CNS
SF-539 CNS = tested on: SF-539 CNS
UACC-257 melanoma = tested on: UACC-257 melanoma
M14 melanoma = tested on: M14 melanoma
HCT-15 colon = tested on: HCT-15 colon

Measured: growth

S=C1NC2(c3ccccc3)CCC(=S)N2c2ccccc21 (stereo not given)
inactive: NCI-H23 lung 103% | NCI-H322M lung 95.8% | HOP-62 NSCLC 98.2% | NCI-H460 lung 108% | HOP-92 NSCLC 99.1% | NCI-H522 lung 90.7% | A549/ATCC NSCLC 101% | 786-0 renal 104% | COLO 205 colon 117% | DU-145 prostate 115% | K-562 leukemia 93.6% | MALME-3M melanoma 99.5% | MDA-MB-231 breast 90.9% | RXF 393 renal 116% | SF-268 CNS 102% | SF-295 CNS 107% | SF-539 CNS 107% | UACC-257 melanoma 110% | M14 melanoma 103% | HCT-15 colon 102%

CCCCCCC(O)(c1ccc(F)cc1)C(CN1CCOCC1)c1ccccc1 (stereo not given)
inactive: NCI-H23 lung 25.4% | NCI-H322M lung 74.7% | HOP-62 NSCLC 56.9% | NCI-H460 lung 16.1% | NCI-H522 lung 26.9% | A549/ATCC NSCLC 23.9% | 786-0 renal 44.9% | DU-145 prostate 51.7% | K-562 leukemia 12.9% | MALME-3M melanoma 24.5% | MDA-MB-231 breast 26.2% | RXF 393 renal 20.6% | SF-268 CNS 47.4% | SF-539 CNS 79.1% | UACC-257 melanoma 57.2% | M14 melanoma 35.5% | HCT-15 colon 28.1%
active: HOP-92 NSCLC -16.1% | COLO 205 colon -21.7% | SF-295 CNS -21.5%

COc1ccccc1N1C(=N)S/C(=C\c2ccc(OCc3ccccc3F)cc2)C1=O
inactive: NCI-H23 lung 79.8% | NCI-H322M lung 81.6% | HOP-62 NSCLC 98.8% | NCI-H460 lung 77.4% | HOP-92 NSCLC 81.1% | NCI-H522 lung 65.7% | A549/ATCC NSCLC 80.3% | 786-0 renal 87.9% | COLO 205 colon 112% | DU-145 prostate 102% | K-562 leukemia 62.2% | MALME-3M melanoma 118% | MDA-MB-231 breast 51.4% | RXF 393 renal 65.8% | SF-268 CNS 82% | SF-295 CNS 95.1% | SF-539 CNS 106% | UACC-257 melanoma 90.9% | M14 melanoma 70.7% | HCT-15 colon 81.3%

Nc1ccc(-n2c(=O)oc3ccc(Cl)cc3c2=O)c(Cl)c1
active: NCI-H23 lung -4.26% | NCI-H322M lung -2.46% | HOP-62 NSCLC -6.88% | NCI-H460 lung 2.28% | HOP-92 NSCLC -13.1% | NCI-H522 lung -20.1% | A549/ATCC NSCLC 6.26% | 786-0 renal -33.5% | COLO 205 colon -27.4% | DU-145 prostate 9.79% | K-562 leukemia 7.44% | MALME-3M melanoma -29.6% | MDA-MB-231 breast -25.6% | RXF 393 renal -6.99% | SF-268 CNS 3.88% | SF-295 CNS -58% | SF-539 CNS -5.36% | UACC-257 melanoma -21.1% | M14 melanoma -11.2% | HCT-15 colon 1.16%

CCOC(=O)CSc1c(-c2ccccc2)c2cc(Cl)ccc2[nH]c1=O
inactive: NCI-H23 lung 101% | NCI-H322M lung 94.9% | HOP-62 NSCLC 94.5% | NCI-H460 lung 101% | HOP-92 NSCLC 100% | NCI-H522 lung 91.2% | A549/ATCC NSCLC 102% | 786-0 renal 97.1% | COLO 205 colon 110% | DU-145 prostate 103% | K-562 leukemia 84.1% | MALME-3M melanoma 114% | MDA-MB-231 breast 104% | RXF 393 renal 103% | SF-268 CNS 102% | SF-295 CNS 69.6% | SF-539 CNS 107% | UACC-257 melanoma 120% | M14 melanoma 104% | HCT-15 colon 91.7%

CN(C)CCCNCc1ccc(-c2ccc(F)c(Cl)c2)o1
inactive: NCI-H23 lung 77.1% | NCI-H322M lung 65% | HOP-62 NSCLC 19.2% | HOP-92 NSCLC 35.7% | NCI-H522 lung 19.5% | 786-0 renal 49.6% | DU-145 prostate 19.7% | MDA-MB-231 breast 13.4% | RXF 393 renal 16% | SF-268 CNS 53.3% | SF-539 CNS 60.8%
active: NCI-H460 lung -58.4% | A549/ATCC NSCLC -50.5% | COLO 205 colon -90% | K-562 leukemia -19% | MALME-3M melanoma -57.7% | SF-295 CNS -18.3% | UACC-257 melanoma -5.97% | M14 melanoma -80.9% | HCT-15 colon 1.01%

CCOC(=O)c1cc2c(n1Cc1ccccc1)-c1oncc1CCC2
inactive: NCI-H23 lung 88.3% | NCI-H322M lung 107% | HOP-62 NSCLC 77.9% | NCI-H460 lung 97.3% | HOP-92 NSCLC 86.3% | NCI-H522 lung 61.4% | A549/ATCC NSCLC 59.2% | 786-0 renal 102% | COLO 205 colon 69% | DU-145 prostate 114% | K-562 leukemia 24.1% | MALME-3M melanoma 39.2% | MDA-MB-231 breast 74.4% | RXF 393 renal 84.6% | SF-268 CNS 88.7% | SF-295 CNS 98.2% | SF-539 CNS 83.3% | UACC-257 melanoma 82.5% | M14 melanoma 68% | HCT-15 colon 45.7%

O=C1/C(=C/c2cccc(O)c2)COc2ccc(O)cc21
inactive: NCI-H23 lung 86.5% | NCI-H322M lung 98.2% | HOP-62 NSCLC 103% | NCI-H460 lung 76.3% | HOP-92 NSCLC 104% | NCI-H522 lung 36.6% | A549/ATCC NSCLC 103% | 786-0 renal 82.1% | COLO 205 colon 102% | DU-145 prostate 80.5% | MALME-3M melanoma 78.6% | MDA-MB-231 breast 103% | RXF 393 renal 115% | SF-268 CNS 90.3% | SF-295 CNS 105% | SF-539 CNS 92.3% | UACC-257 melanoma 93.3% | M14 melanoma 85.3% | HCT-15 colon 10.6%
active: K-562 leukemia 7.52%
